Structures are written as SMILES. Screen size: about 52,000 compounds; about 4,300 (8.3%) were called active. This is one part of a sample in which actives are shown more often than they occur. Rule as the data show it: active = survival mostly below about 52% (no sharp cut-off); inactive = mostly above about 56%.

This assay relates to DeltatarO mutant. As to the kind of experiment: growth inhibition of S. aureus wild type versus tarO mutant, primary screen, teichoic acid synthesis inhibitors, RN4220, OD600 (AID 463173). To be noted: OD600, 18 h, active compounds read low, screened at 18.75 µg/mL (by protocol).
In the case of `COc1ccc(CNC(=O)Cn2ccc3cc(S(=O)(=O)N4CCCCC4)ccc32)c(OC)c1`, the survival was 72% (inactive). For `CCNC(=O)CCSc1nnc(-c2ccc(O)cc2)o1`, the survival was 95% (inactive). As to `O=C(NCC1CCCO1)C12CC3CC(CC(C3)C1)C2` (stereo unspecified), the survival was 109% (inactive). The figure for `CCC(C(=O)Nc1cccc(Cl)c1C)n1nc(C)c2sc3ccccc3c2c1=O` (stereo unspecified) is 72% (inactive); for `COc1ccc(-n2c(SCC(=O)NCc3ccco3)nc3c([nH]c4ccccc43)c2=O)cc1` it is 102% (inactive). Consider `O=C(c1ccco1)n1nc(-c2ccccc2)nc1NCc1ccc(F)cc1`, for which the survival was 65% (inactive). With `Cc1ccc(OC(=O)c2cccnc2)cc1`, the survival is 97% (inactive). On to `Cc1ccc(C)c(Cn2c(=O)n(CCCCC(=O)NCc3ccccc3Cl)c(=O)c3ccccc32)c1`, for which the survival is 107% (inactive).

As for `CCCCc1ccc(C(=O)Nc2ccc3nc(N4CCN(CC)CC4)cc(C)c3c2)cc1`, the survival was 36% (active). The figure for `Cn1cc(S(=O)(=O)c2ccccc2)c(=O)c2cc(F)c(N3CCCC3)cc21` is 123% (inactive); for `Cc1cc(Cl)ccc1NC(=O)CCCn1nc(C)c2c(C)n(-c3ccccc3)nc2c1=O` it is 112% (inactive); for `O=C(NCCO)C(=O)NCC(c1ccc2c(c1)OCO2)N1CCOCC1` (stereo unspecified) it is 75% (inactive). As for `Cc1cccc(NC(=O)CSc2nc3c(oc4ccccc43)c(=O)n2C(C)C)c1`, the survival is 63% (inactive). In the case of `O=C(OCc1cc(=O)n2nc(-c3cccs3)sc2n1)c1cccc(F)c1`, the survival is 77% (inactive).

With `CCc1cccc(CC)c1NC(=O)c1ccc2c(c1)CCN2S(=O)(=O)c1ccccc1`, the survival is 60% (inactive). Turning to `COc1ccc(N(Cc2cccs2)C(=O)COc2cccc(C)c2C)cc1`, the survival was 17% (active). Regarding `O=C(CSc1nc2c(c(=O)[nH]1)CCCC2)Nc1ccc(Br)cc1`, the survival is 58% (inactive). The result for `CCc1ccccc1NC(=O)c1ccc2nc(C(C)C)oc2c1` reads 73% (inactive); that for `CCS(=O)(=O)N1CCc2cc(C(=O)NCc3ccc(C)cc3)ccc21`, 82% (inactive). The figure for `CCc1ccc(NC(=O)CN2C(=O)C3(SCC(=O)N3c3ccccc3)c3ccccc32)cc1` (stereo unspecified) is 129% (inactive). The result for `Cc1ccc(C)c(N2C(=O)N(Cc3cccc(C(F)(F)F)c3)c3ccccc3S2(=O)=O)c1` reads 88% (inactive); that for `CCOc1ccccc1C(=O)N(Cc1ccco1)Cc1ccco1`, 73% (inactive). `CCc1ccccc1NC(=O)CSc1nncn2c1cc1oc(C)cc12`: the survival was 62% (inactive).

As for `Cc1ccc(CC(=O)NCc2nc(-c3ccccc3)no2)cc1`, the survival was 77% (inactive). As to `CCC(Sc1ncnc2sc3c(c12)CCCC3)C(=O)OC(C)C` (stereo unspecified), the survival is -7% (active). Take `CCN(c1ccc(C)cc1C)S(=O)(=O)c1nnc(NC(=O)c2ccc(F)cc2)s1`: the survival is 14% (active). In the case of `COc1ccc(C(=O)Nc2nnc(S(=O)(=O)N(CC(C)C)c3ccccc3)s2)cc1`, the survival was 51% (inactive). On to `O=C(NCC(c1cccnc1)N1CCc2ccccc21)c1ccc(F)c(F)c1` (stereo unspecified), for which the survival was 52% (inactive).

As for `CCNC(=O)CC1C(=O)N(c2ccc(F)cc2)C(=O)N1CCOC` (stereo unspecified), the survival was 84% (inactive). For `Cc1ccc(-c2nnc(SCc3ccccc3C#N)o2)cc1`, the survival was 69% (inactive). Turning to `COc1cc(-c2nc3cccc(C)n3c2Nc2ccc3c(c2)OCCO3)ccc1O`, the survival is 76% (inactive). `COc1ccc(CCNC(=O)Cn2c(=O)c3cccn3c3ccc(F)cc32)cc1OC`: the survival is 72% (inactive). `O=C(CN1C(=O)c2ccccc2Sc2ccc(C(=O)N3CCOCC3)cc21)Nc1ccc(Cl)cc1F`: the survival was 94% (inactive). The figure for `COc1ccc(OC)c(C2Nc3c(C)cc(C)cc3-c3cc(C)nn32)c1` (stereo unspecified) is -3% (active); for `CCOc1ccc(CCNC(=O)C2CCN(C(=O)N3CC(CC)Oc4ccc(C)cc43)CC2)cc1` (stereo unspecified) it is 63% (inactive); for `Cc1ccc(C(=O)c2oc3ccccc3c2NC(=O)c2cc(-c3ccccc3)on2)cc1` it is 77% (inactive). On to `COC(=O)c1c(NC(=O)COc2c(C)ccc(C)c2C)sc2c1CCC(C)C2` (stereo unspecified), for which the survival was 22% (active). For `CCC(Sc1nnc(-c2ccc(F)cc2)c(-c2ccc(F)cc2)n1)C(=O)NC1CCCC1` (stereo unspecified), the survival is 75% (inactive). For the compound `CCN(Cc1ccccc1)C(=O)Cn1c(=O)n(-c2ccc(C)c(C)c2)c(=O)c2c(C)c(C)sc21`, the survival was 84% (inactive).

Consider `COc1ccc(Cc2nc3ccccc3n2Cc2ccccc2F)cc1`, for which the survival is 18% (active). `CCN(CC)C(=O)C1CCCN(c2ncnc3onc(C)c23)C1` (stereo unspecified): the survival is 99% (inactive).

`CCCCc1ccc(NC(=O)CSc2nc3ccccc3nc2N2CCCCC2)cc1`: the survival is 30% (active).

Take `O=S(=O)(c1ccccc1)n1nc(-c2ccco2)nc1NCc1ccccc1`: the survival is 71% (inactive). `CCN(CC)C(=O)CSc1nc2ccccc2c(=O)n1Cc1ccco1`: the survival was 77% (inactive). Turning to `O=S(=O)(c1ccc(-c2csc(=Nc3ccc(F)cc3)n2CCCCCCO)cc1)N1CCCC1`, the survival is 56% (inactive). In the case of `COc1cccc(N2CC(NC(=O)c3cccc(OC)c3OC)CC2=O)c1` (stereo unspecified), the survival is 115% (inactive). For `Cc1cccc(NC(=O)CSc2cn(CC(=O)N3CCOCC3)c3ccccc23)c1C`, the survival is 64% (inactive). With `O=C(CSc1nnc(-c2cccc(Cl)c2)o1)N1CCc2ccccc21`, the survival is 85% (inactive).

On to `O=C(Nc1cccc(F)c1)[C@@H](c1ccccc1)N1Cc2ccccc2C1=O`, for which the survival was 46% (active). The figure for `COc1cc(C(=O)Nc2ccc(Cl)c(-c3nc4ncccc4o3)c2)cc(OC)c1OC` is 123% (inactive); for `N#CCN(CC#N)C(=O)c1cc(-c2ccccc2)nc2ccccc12` it is 89% (inactive). For `Cc1ccc(CS(=O)(=O)c2ncc(Cl)c(C(=O)Nc3nc4ccc(F)cc4s3)n2)cc1`, the survival was 9% (active). With `CCOc1ccc(CCNC(=O)CCn2c(=O)c3cccn3c3ccc(F)cc32)cc1OCC`, the survival is 42% (active). In the case of `CCCCOc1ccc(C(=O)Nc2cccc(-c3nc4ccccc4o3)c2C)cc1`, the survival was 76% (inactive).

Regarding `O=c1cc(CN2CCN(S(=O)(=O)c3ccc(Cl)cc3)CC2)nc2sc(-c3ccccc3F)nn12`, the survival is 104% (inactive).

Turning to `COc1cccc(-n2cc(C(=O)NCc3cccc(Cl)c3)c3ccccc3c2=O)c1`, the survival is 58% (active). The result for `COC(=O)c1sccc1S(=O)(=O)N(CC(=O)Nc1cc(C)ccc1C)c1ccc(C)c(C)c1` reads 88% (inactive); that for `CCc1ccc(CNC(=O)CN2C(=O)CCn3nc(-c4cn(C)c5ccccc45)cc32)cc1`, 81% (inactive); that for `Cc1ccc(/C=C(\C#N)C(=O)NC2CCCCCC2)o1`, 92% (inactive). Consider `CCOC(=O)c1cccc(Nc2cc(-c3ccccc3)ncn2)c1`, for which the survival was 15% (active). The result for `O=C(C1CCC(Cn2c(=O)c3sccc3n(Cc3cccc(F)c3)c2=O)CC1)N1CCCCC1` (stereo unspecified) reads 92% (inactive); that for `CCOc1ccc(NC(=O)C2CCC(N3C(=O)C4CC=CCC4C3=O)CC2)cc1` (stereo unspecified), 77% (inactive); that for `CCOc1ccc(NC(=O)C2CCCN(c3nn4cc(-c5ccc(OC)cc5)nc4s3)C2)cc1` (stereo unspecified), 113% (inactive). For the compound `Cc1ccc(C)c(Cn2c(=O)n(CC3CCC(C(=O)N4CCOCC4)CC3)c(=O)c3sccc32)c1` (stereo unspecified), the survival was 80% (inactive). With `COc1cccc(Cn2nnc(C(=O)Nc3cc(C)ccc3C)c2N)c1`, the survival was 100% (inactive). The figure for `CC(NCc1ccc2c(c1)n(C)c(=O)n2C)c1ccccc1` (stereo unspecified) is 94% (inactive); for `Cc1nc2c(-c3ccccc3)c(C)[nH]n2c(=O)c1Cc1ccc(C(C)C)cc1` it is 11% (active); for `COCCCn1c(SCC(=O)N2CC(=O)Nc3ccccc32)nnc1-c1ccoc1C` it is 79% (inactive). Take `Cc1ccc2nc(NC(=O)c3cc(=O)c4cc(Cl)ccc4o3)sc2c1`: the survival is 47% (inactive). With `CC(=O)Nc1ccc(NC(=O)c2cc(-c3cccs3)on2)cc1`, the survival is 78% (inactive). As for `CCC(=O)N1CCc2cc(S(=O)(=O)NCCC(=O)NC(C)c3ccccc3)ccc21` (stereo unspecified), the survival is 85% (inactive). As for `Cc1cccc(NC(=O)NC2CC3CCCC(C2)N3CC(C)C)c1` (stereo unspecified), the survival was 94% (inactive). Regarding `Cc1ccc(CCNS(=O)(=O)c2ccc3c(c2)C(C(C)C)C(=O)N3)cc1` (stereo unspecified), the survival was 116% (inactive). `CSc1ccc(CCNC(=O)CCc2c(C)nc3c(c(C)nn3-c3ccc(C)c(C)c3)c2C)cc1`: the survival was 91% (inactive). For `Cc1cccc(CNC(=O)c2cnc3c(-c4cccc(C)c4)c(C)nn3c2C)c1`, the survival was 17% (active).

As to `CC(=O)Nc1nonc1-c1nnc(SCC(=O)Nc2cc(C)cc(C)c2)n1-c1ccccc1`, the survival was 50% (inactive). Regarding `COc1ccc(N=C2SCC(=O)N2C)cc1`, the survival was 76% (inactive). As for `CCOC(=O)c1cc(S(=O)(=O)Nc2cc(C)c(Cl)cc2OC)[nH]n1`, the survival is 77% (inactive). In the case of `CCOc1ccc2[nH]c(=O)c(CN(Cc3cccnc3)S(=O)(=O)c3ccccc3)cc2c1`, the survival was 86% (inactive). In the case of `c1ccc2c(c1)ncn2CCn1cnc2ccccc21`, the survival was 100% (inactive).

In the case of `CCCOC(=O)c1c(NC(=O)C2c3ccccc3Oc3ccccc32)sc2c1CCCC2`, the survival is 77% (inactive). For `CCC(Oc1ccccc1)C(=O)Nc1nnc(S(=O)(=O)N(CC)CC)s1` (stereo unspecified), the survival is 104% (inactive).

As to `N#Cc1c(/N=C/N2CCCCC2)sc2c1CCCC2`, the survival is 80% (inactive).

Turning to `Cc1nc2c(C(=O)NCCc3ccccc3)c[nH]n2c(=O)c1Cc1ccc(F)cc1Cl`, the survival was -16% (active).

Consider `CCOC(=O)c1oc2c(c1C)-c1nn(Cc3ccc(Cl)cc3)cc1CC2`, for which the survival is 16% (active). For the compound `O=C(CCSCc1ccc(Cl)cc1)NCc1ccc(F)cc1Cl`, the survival is 88% (inactive). `CC(C)Sc1ncc(Cl)c(C(=O)Nc2ccc(S(=O)(=O)N3CCCCC3)cc2)n1`: the survival is 57% (inactive). The figure for `CCc1ccc(CNC(=O)c2ccc(-n3c(C)cc4c3CCC(C)C4)cc2)cc1` (stereo unspecified) is 123% (inactive); for `COc1ccc(CNC(=O)c2ccc3c(c2)CCN3S(=O)(=O)c2ccc(Cl)cc2)cc1` it is 62% (inactive). On to `O=C(Nc1cc(C(F)(F)F)ccc1Cl)c1ccc2c(c1)CCN2S(=O)(=O)c1ccccc1`, for which the survival is 48% (inactive).

With `Cc1ccc(C)c(N2CCN(c3nc4ccc(C(=O)c5ccccc5)cc4n4cnnc34)CC2)c1`, the survival was 79% (inactive).
